Assay [1] can be described thus: inhibitors of TNFa-induced NFkB p65 translocation, primary screen, imaging, HUVEC, MLSMR starter and 10KST1 sets (AID 438;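 active means inhibition above 20% together with a positive visual image hit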;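 further: compound added about 3h40 before a 20 min TNFalpha stimulation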;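 on inhibition: signal is the nuclear over cytoplasmic p65 intensity ratio per well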). Conditions: HUVEC TNFa-induced p65 nuclear translocation; cell count: measured here: nuclei count (cytotoxicity indicator), at 2.08 µM; inhibition: at 2 µM, stronger effect = higher value, 0% TNFa-plus-vehicle, 100% no-TNFa wells.
Assay [2] can be described thus: reduction of polyQ htt aggregates in cells – imaging, exon1htt(103Q)mCFP cells, high-content imaging, primary screen (AID 483;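 active means visual image review flags a hit and inhibition of aggregation exceeds 20%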;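 further: compound exposure lasted 3 days before fixation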;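 on nuclei count: percent of the per-plate median nuclei count of sample wells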). Conditions: exon1htt(103Q)mCFP cell line, aggregate imaging, at 2 µM; inhibition of aggregation: stronger effect = higher value; nuclei count: measured here: cell count, toxicity.
A short description of assay [3]: endothelial E-selectin expression blockers – imaging, HUVEC, immunofluorescence, MLSMR starter and 10KST1 sets, primary screen (AID 487;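 active means visually confirmed hit in the image check and inhibition above 20%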;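 on inhibition: signal is fraction of cell area covered by stained E-selectin grains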;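 on nuclei count: 100% = median nuclei count of all wells on the same plate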). Conditions: HUVEC TNFalpha-induced E-selectin immunofluorescence imaging, at 2 µM; inhibition: stronger effect = higher value; nuclei count: measured here: cell number, toxicity.
Assay [4] deals with Voltage-gated potassium channel subunit beta-2 (Rattus norvegicus) (UniProt P62483). The experiment in a line: inhibitors of rat Kvbeta2 reductase activity – biochemical, NADPH fluorescence, primary screen (AID 622;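 active means fluorescence slope higher than the sample average by over 3 SD, cut at about -0.22 in these data, passing the limit was not always enough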;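 further: slope of raw intensity against log time taken from 70 to 1610 s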). Particulars: recombinant KvBeta, 4-cyanobenzaldehyde reduction, at 10 µM, stronger effect = higher value.
The target is the same in assay [5]. The experiment in a line: enhancers of rat Kvbeta2 NADPH turnover – biochemical, NADPH fluorescence, primary screen (AID 623).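 Further: fluorescence intensity change per second fitted from 20 to 320 s.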 Particulars: Recombinant KvBeta, NADPH fluorescence decrease slope, 10 min; at 10 µM; stronger effect = lower value.
Assay [6] has as its target Alpha-2C adrenergic receptor (Homo sapiens) (UniProt P18825). The experiment in a line: compounds altering alpha2C-coupled GIRK flux – cell-based, HEK293 alpha2C/GIRK1/2, thallium flux, primary screen (AID 624;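 active means fluorescence slope after compound addition differing from the mean of all screened samples at 99.7% confidence, in either direction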;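 further: slope of fluorescence ratio to pre-addition baseline per second over 15 to 24 s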). Particulars: thallium flux BTC fluorescence, at 10 µM, actives lie on both sides.
Assay [7] is described as follows: blockers of RIG-like receptor reporter activation – cell-based, Sendai virus stimulus, luciferase, 10K MLSCN set, TLR/RLR signaling modifier project, primary screen (AID 602276;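 active means inhibition at or above 50% at 10 µM; inactive means inhibition below 50%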;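 further: firefly luciferase from ISG56 promoter only with Renilla not read in this screen; 0% = Sendai virus plus DMSO and 100% = medium plus DMSO without virus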). Conditions: HEK293 RL24 IRF3 luciferase reporter, at 10 µM, stronger effect = higher value. For orientation: In a reporter assay the amount or activity of a reporter protein is the signal.
Assay [8] in a line: TLR3 IRF3 reporter activation blockers – cell-based, poly I:C stimulus, luciferase, 10K MLSCN set, primary screen (AID 602277;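 active means inhibition of the reporter signal at or above 50%; inactive means inhibition below 50%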). Particulars: HEK293-TLR3 RL24 IRF3 luciferase reporter, at 10 µM, stronger effect = higher value.

Broadly, the inhibition is the change of the read-out against control, counted positive when it falls.

Active and inactive are the calls of the source.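 How the source made its calls, unless noted: active means NADPH fluorescence slope more negative than the mean of all samples by about 3 SD, 99.7% confidence; inactive means the rest.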

Voltage-gated potassium channel subunit beta-2 (Rattus norvegicus), sequence (P62483 whole entry, looked up): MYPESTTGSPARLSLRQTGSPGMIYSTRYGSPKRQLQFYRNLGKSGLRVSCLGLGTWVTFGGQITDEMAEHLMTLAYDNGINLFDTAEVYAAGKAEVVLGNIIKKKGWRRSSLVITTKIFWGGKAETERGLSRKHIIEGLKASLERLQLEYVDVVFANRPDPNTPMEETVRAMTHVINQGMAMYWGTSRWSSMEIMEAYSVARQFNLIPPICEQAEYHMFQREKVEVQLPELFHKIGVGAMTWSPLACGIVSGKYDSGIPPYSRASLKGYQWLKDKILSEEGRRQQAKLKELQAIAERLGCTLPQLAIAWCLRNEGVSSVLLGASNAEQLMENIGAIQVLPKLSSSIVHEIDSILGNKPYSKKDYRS
Alpha-2C adrenergic receptor (Homo sapiens), sequence (P18825 whole entry, looked up): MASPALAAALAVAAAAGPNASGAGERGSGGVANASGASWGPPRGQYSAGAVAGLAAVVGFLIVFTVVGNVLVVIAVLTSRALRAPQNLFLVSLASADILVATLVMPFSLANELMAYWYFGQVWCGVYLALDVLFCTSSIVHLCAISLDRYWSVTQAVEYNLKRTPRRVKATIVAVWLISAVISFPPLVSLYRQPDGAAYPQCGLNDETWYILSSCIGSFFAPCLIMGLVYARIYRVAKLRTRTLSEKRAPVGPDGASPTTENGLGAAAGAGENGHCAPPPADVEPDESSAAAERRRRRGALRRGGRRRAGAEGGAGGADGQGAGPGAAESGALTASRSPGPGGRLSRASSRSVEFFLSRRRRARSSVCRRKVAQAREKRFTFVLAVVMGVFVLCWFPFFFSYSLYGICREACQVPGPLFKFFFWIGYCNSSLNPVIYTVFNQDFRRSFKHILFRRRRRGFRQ

As to `O=C(Nc1cccnc1)Nc1ccccn1`, the cell count in assay [1] amounted to 571. The inhibition is -4.3% (inactive) in assay [1], -6.7% (inactive) in assay [3], -5.87% (inactive) in assay [7] and 0.317% (inactive) in assay [8]. In addition, in assay [2], the inhibition of aggregation is 6.4% (inactive). Also, the nuclei count in assay [2] is 106%; in assay [3], 74.1%. Also, the fluorescence slope in assay [4] is -0.432 (inactive). The NADPH fluorescence slope in assay [5] is -4.6e-05 (inactive). In addition, the slope in assay [6] is 0.00395 (inactive).
Take `O=C(CNC(=O)c1cc2ccccc2o1)NCc1cccs1`: in assay [1], the cell count was 420. For the same compound, the inhibition was 3.6% (inactive) in assay [1], -57.3% (inactive) in assay [3], 5.59% (inactive) in assay [7] and 16.2% (inactive) in assay [8]. For the same compound, the inhibition of aggregation in assay [2] was -2.1% (inactive). Further, the figures for the nuclei count in assay [2] and in assay [3] were 107% and 112%, respectively. Besides, the fluorescence slope in assay [4] was -0.469 (inactive). The NADPH fluorescence slope in assay [5] was -1.5e-06 (inactive). Also, in assay [6], the slope was 0.0103 (inactive).
As to `CCOc1ccc(NC(=O)CN(c2cc(C)cc(C)c2)S(=O)(=O)c2c(C)noc2C)cc1`, the cell count in assay [1] is 785. Besides, the inhibition is -1.1% (inactive) in assay [1], -14.8% (inactive) in assay [3], 13.8% (inactive) in assay [7] and -22.3% (inactive) in assay [8]. Also, the inhibition of aggregation in assay [2] is 23.6% (inactive). Further, the nuclei count in assay [2] is 99.2%; in assay [3], 105%. In addition, the fluorescence slope in assay [4] is -0.574 (inactive). In addition, the NADPH fluorescence slope in assay [5] was 1.1e-05 (inactive). Besides, the slope in assay [6] was 0.0058 (inactive).
Take `COCCCNC(=O)c1ccccc1NS(=O)(=O)c1ccc(C)cc1`: the cell count in assay [1] is 369. The inhibition in assay [1] was -0.9% (inactive); in assay [3], -66.6% (inactive); in assay [7], 11.8% (inactive); in assay [8] it was 16.1% (inactive). For the same compound, in assay [2], the inhibition of aggregation was -9% (inactive). The nuclei count in assay [2] came to 122%; in assay [3], 72.3%. The fluorescence slope in assay [4] was -0.423 (inactive). Moreover, the NADPH fluorescence slope in assay [5] was -1.5e-05 (inactive). Further, in assay [6], the slope was 0.00558 (inactive).
Regarding `COc1ccc(C2CC(c3ccc(Cl)cc3Cl)Nc3nc(N)nn32)cc1` (centres undefined), the cell count in assay [1] was 578. Moreover, the inhibition in assay [1] is 2.3% (inactive); in assay [3] it was -10.3% (inactive); in assay [7], 13.9% (inactive); in assay [8], 36.6% (inactive). Also, the inhibition of aggregation in assay [2] is -1.8% (inactive). In addition, the nuclei count in assay [2] amounted to 105%; in assay [3], 102%. Also, in assay [4], the fluorescence slope is -0.593 (inactive). The NADPH fluorescence slope in assay [5] was 1.1e-05 (inactive). Moreover, the slope in assay [6] was 0.00847 (inactive).
As for `CCOc1ccccc1C1C(C(=O)Nc2ccc(OC)cc2)=C(C)Nc2nc(CCCO)nn21` (centres undefined), the cell count in assay [1] was 659. Besides, the inhibition is -0.3% (inactive) in assay [1], -35.4% (inactive) in assay [3], -0.537% (inactive) in assay [7] and 17.2% (inactive) in assay [8]. For the same compound, the inhibition of aggregation in assay [2] is -30.8% (inactive). Moreover, the nuclei count in assay [2] was 116%; in assay [3], 118%. Further, the fluorescence slope in assay [4] was -0.443 (inactive). Besides, the NADPH fluorescence slope in assay [5] was -2.8e-05 (inactive). For the same compound, the slope in assay [6] was 0.00548 (inactive).
Turning to `CC(C)COC(=O)N(C)c1ccc(C(O)(C(F)(F)F)C(F)(F)F)cc1`, the cell count in assay [1] is 744. The inhibition was -12.4% (inactive) in assay [1], -56.8% (inactive) in assay [3], -9.85% (inactive) in assay [7] and -5.85% (inactive) in assay [8]. Besides, the inhibition of aggregation in assay [2] is -7.8% (inactive). Moreover, the values for the nuclei count in assay [2] and in assay [3] were 116% and 112%, respectively. Further, the fluorescence slope in assay [4] was -0.618 (inactive). For the same compound, in assay [5], the NADPH fluorescence slope was -4.8e-06 (inactive). Further, the slope in assay [6] is 0.00749 (inactive).
With `CC(=O)c1cccc(-n2nnnc2SCC(=O)N2CCCC2)c1`, the cell count in assay [1] was 720. Moreover, the inhibition in assay [1] was -3.5% (inactive); in assay [3], -56% (inactive); in assay [7], 4.48% (inactive); in assay [8], 14.5% (inactive). Also, the inhibition of aggregation in assay [2] is -2.4% (inactive). Further, the nuclei count in assay [2] turned out to be 119%; in assay [3] it was 106%. The fluorescence slope in assay [4] was -0.401 (inactive). Further, the NADPH fluorescence slope in assay [5] was -4.2e-05 (inactive). Also, the slope in assay [6] was 0.00357 (inactive).
With `CCOc1ccc2nc(SCc3ccc(C(=O)OC)o3)[nH]c2c1`, the cell count in assay [1] was 335. Further, the inhibition in assay [1] is 15.9% (inactive); in assay [3], -39.4% (inactive); in assay [7], 8.32% (inactive); in assay [8], -5.74% (inactive). In assay [2], the inhibition of aggregation was 16.9% (inactive). Moreover, the nuclei count in assay [2] is 96.5%; in assay [3], 112%. The fluorescence slope in assay [4] is -0.546 (inactive). Further, in assay [5], the NADPH fluorescence slope was 2e-06 (inactive). Also, the slope in assay [6] was 0.00497 (inactive).
Consider `COc1cc(NC(=O)C2C3C=CC(C3)C2C(=O)O)c(OC)cc1Cl` (centres undefined), for which the cell count in assay [1] was found to be 406. For the same compound, the inhibition in assay [1] is 0.8% (inactive); in assay [3], 19.6% (inactive); in assay [7], -7.81% (inactive); in assay [8] it was 20.2% (inactive). Besides, in assay [2], the inhibition of aggregation is -31% (inactive). In addition, the nuclei count stood at 98.6% in assay [2] and 90% in assay [3]. Further, the fluorescence slope in assay [4] was -0.49 (inactive). In addition, in assay [5], the NADPH fluorescence slope is -6.5e-06 (inactive). In addition, in assay [6], the slope was 0.00705 (inactive).
Turning to `CCCn1c(SCC(=O)Nc2ccccc2C(=O)OCC)nc2c1c(=O)n(C)c(=O)n2C`, the cell count in assay [1] is 225. Besides, the inhibition is -9.1% (inactive) in assay [1], -4.8% (inactive) in assay [3], 4.88% (inactive) in assay [7] and 5.62% (inactive) in assay [8]. In assay [2], the inhibition of aggregation is -9.7% (inactive). The nuclei count is 95.2% in assay [2] and 77.3% in assay [3]. The fluorescence slope in assay [4] is -0.402 (inactive). Further, the NADPH fluorescence slope in assay [5] is -3.8e-05 (inactive). Further, in assay [6], the slope was 0.00524 (inactive).
For `CCOc1ccc(N2C(=O)CC(N3CC(C)OC(C)C3)C2=O)cc1` (centres undefined), the cell count in assay [1] came to 578. Besides, the inhibition in assay [1] was -14.1% (inactive); in assay [3], 3.9% (inactive); in assay [7], 9.5% (inactive); in assay [8] it was 25.7% (inactive). For the same compound, the inhibition of aggregation in assay [2] is -12% (inactive). Moreover, the nuclei count came out at 104% in assay [2] and 128% in assay [3]. Moreover, in assay [4], the fluorescence slope is -0.357 (inactive). The NADPH fluorescence slope in assay [5] is 5.9e-06 (inactive). Besides, the slope in assay [6] is 0.00636 (inactive).
On to `Cc1cc(NC(=O)CSc2nccn2-c2ccc(F)cc2)no1`, for which, in assay [1], the cell count was determined as 433. Also, the inhibition is -0.3% (inactive) in assay [1], -184% (inactive) in assay [3], 13.6% (inactive) in assay [7] and 3.73% (inactive) in assay [8]. Also, the inhibition of aggregation in assay [2] is -13.1% (inactive). Also, the nuclei count was 111% in assay [2] and 114% in assay [3]. In addition, in assay [4], the fluorescence slope was -0.6 (inactive). In assay [5], the NADPH fluorescence slope is 9.8e-06 (inactive). The slope in assay [6] was 0.00665 (inactive).
With `CCCNC(=O)c1ccccc1NC(=O)CN(c1ccccc1OCC)S(C)(=O)=O`, the cell count in assay [1] amounted to 654. The inhibition in assay [1] was -8.2% (inactive); in assay [3], -142% (inactive); in assay [7] it was -1.76% (inactive); in assay [8], 20.9% (inactive). For the same compound, the inhibition of aggregation in assay [2] was -11% (inactive). For the same compound, the nuclei count in assay [2] was determined as 105%; in assay [3] it was 102%. Besides, in assay [4], the fluorescence slope was -0.465 (inactive). For the same compound, in assay [5], the NADPH fluorescence slope was -5.5e-06 (inactive). In addition, in assay [6], the slope is 0.00349 (inactive).
